Results taken from PubChem BioAssay AID1159580 (chemical genetic matrix, 2015).
Out of some 5,500 compounds screened, about 2,000 (36%) were called active. Roughly 18% stayed inconclusive and do not appear here. Some of the results follow. Values without a mark were called inactive. Rule as the data show it: active = normalized growth mostly below about 0.91 (no sharp cut-off); inconclusive = no clear call, values can overlap the other calls; inactive = mostly above about 0.92.

Assay: chemical genetic growth profiling, strain panel (AID 1159580);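 also: tested at 20 µM; growth read once vehicle control cultures reached saturation at 30 °C; 1 = growth at the plate median or of vehicle wells; lower values mean less growth of the strain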
Conditions: growth OD
[1] = S. cerevisiae deletion strains, locus YAL013W, strain DEP1, stronger effect = lower value
[2] = S. cerevisiae deletion strains, locus YBR229C, strain ROT2, stronger effect = lower value
[3] = S. cerevisiae deletion strains, locus YDL101C, strain DUN1, stronger effect = lower value
[4] = S. cerevisiae deletion strains, locus YDL134C, strain PPH21, stronger effect = lower value
[5] = S. cerevisiae deletion strains, locus YDR150W, strain NUM1, stronger effect = lower value
[6] = S. cerevisiae deletion strains, locus YEL061C, strain CIN8, stronger effect = lower value
[7] = S. cerevisiae deletion strains, locus YGR078C, strain PAC10, stronger effect = lower value
[8] = S. cerevisiae deletion strains, locus YHR030C, strain SLT2, stronger effect = lower value
[9] = S. cerevisiae deletion strains, locus YHR087W, strain rtc3, stronger effect = lower value
[10] = S. cerevisiae deletion strains, locus YJR043C, strain POL32, stronger effect = lower value
[11] = S. cerevisiae deletion strains, locus YJR075W, strain HOC1, stronger effect = lower value
[12] = S. cerevisiae deletion strains, locus YKL190W, strain CNB1, stronger effect = lower value
[13] = S. cerevisiae deletion strains, locus YLR039C, strain RIC1, stronger effect = lower value
[14] = S. cerevisiae deletion strains, locus YLR058C, strain SHM2 (second series), stronger effect = lower value
[15] = S. cerevisiae deletion strains, locus YLR085C, strain ARP6, stronger effect = lower value
[16] = S. cerevisiae deletion strains, locus YLR262C, strain YPT6, stronger effect = lower value
[17] = S. cerevisiae deletion strains, locus YML094W, strain GIM5, stronger effect = lower value
[18] = S. cerevisiae deletion strains, locus YMR219W, strain ESC1, stronger effect = lower value
[19] = S. cerevisiae deletion strains, locus YMR263W, strain SAP30, stronger effect = lower value
[20] = S. cerevisiae deletion strains, locus YNL153C, strain GIM3, stronger effect = lower value
[21] = S. cerevisiae deletion strains, locus YNL298W, strain CLA4 (second series), stronger effect = lower value
[22] = S. cerevisiae deletion strains, locus YNL322C, strain KRE1, stronger effect = lower value
[23] = S. cerevisiae deletion strains, locus YNR030W, strain Alg12, stronger effect = lower value
[24] = S. cerevisiae deletion strains, locus YOL006C, strain TOP1, stronger effect = lower value
[25] = S. cerevisiae deletion strains, locus YPL055C, strain LGE1, stronger effect = lower value
[26] = S. cerevisiae deletion strains, locus YPL241C, strain CIN2, stronger effect = lower value
[27] = S. cerevisiae deletion strains, locus YPR135W, strain CTF4, stronger effect = lower value
[28] = S. cerevisiae deletion strains, locus YCL061C, strain MRC1, stronger effect = lower value
[29] = S. cerevisiae deletion strains, locus YJL187C, strain SWE1, stronger effect = lower value
[30] = S. cerevisiae deletion strains, locus YMR307W, strain GAS1, stronger effect = lower value
[31] = S. cerevisiae strains, strain wild type, stronger effect = lower value
[32] = S. cerevisiae deletion strains, locus YGR229C, strain SMI1, stronger effect = lower value

Question: What does the source list for `Cc1c(Br)sc2ccc(Cl)cc12`?
Answer: normalized growth [1]: 0.987; normalized growth [2]: 0.936; normalized growth [3]: 0.96; normalized growth [4]: 0.849 (active); normalized growth [5]: 1.03; normalized growth [6]: 0.909; normalized growth [7]: 0.952; normalized growth [8]: 0.294 (active); normalized growth [9]: 0.963; normalized growth [10]: 1.05; normalized growth [11]: 0.955; normalized growth [12]: 0.959; normalized growth [13]: 0.733 (active); normalized growth [14]: 0.952; normalized growth [15]: 0.708 (active); normalized growth [16]: 0.709 (active); normalized growth [17]: 0.864 (active); normalized growth [18]: 0.948; normalized growth [19]: 0.99; normalized growth [20]: 0.98; normalized growth [21]: 0.782 (active); normalized growth [22]: 0.976; normalized growth [23]: 0.926; normalized growth [24]: 0.891; normalized growth [25]: 1.04; normalized growth [26]: 0.939; normalized growth [27]: 0.953

Question: Which results are given for `Cc1csc2ccc(Cl)cc12`?
Answer: normalized growth [1]: 0.994; normalized growth [2]: 0.998; normalized growth [28]: 1.01; normalized growth [3]: 1.02; normalized growth [5]: 0.993; normalized growth [6]: 1.01; normalized growth [7]: 0.998; normalized growth [8]: 1.07; normalized growth [9]: 0.999; normalized growth [29]: 1.02; normalized growth [10]: 1; normalized growth [11]: 0.98; normalized growth [12]: 1.01; normalized growth [13]: 1.07; normalized growth [14]: 1; normalized growth [15]: 1.03; normalized growth [16]: 1.04; normalized growth [17]: 1.01; normalized growth [18]: 1; normalized growth [19]: 1.01; normalized growth [30]: 1.07; normalized growth [20]: 1.02; normalized growth [21]: 1.06; normalized growth [22]: 1.01; normalized growth [23]: 1.03; normalized growth [25]: 0.996; normalized growth [26]: 1.02; normalized growth [27]: 1; normalized growth [31]: 1.01

Question: With `NC(N)=[N+]1CCc2ccccc2C1` as the compound, how does the normalized growth (S. cerevisiae deletion strains, locus YAL040C, strain CLN3, stronger effect = lower value) read?
Answer: 0.966

Question: And the normalized growth (S. cerevisiae deletion strains, locus YCL061C, strain MRC1 (second series), stronger effect = lower value)?
Answer: 0.989

Question: What about the normalized growth [5] of the same compound?
Answer: 1

Question: What about the normalized growth (S. cerevisiae deletion strains, locus YDR363W, strain ESC2, stronger effect = lower value) of the same compound?
Answer: 0.904

Question: And the normalized growth (S. cerevisiae deletion strains, locus YER002W, strain NOP16, stronger effect = lower value)?
Answer: 0.982

Question: And the normalized growth [32]?
Answer: 0.962

Question: What about the normalized growth [19] of the same compound?
Answer: 0.988

Question: What about the normalized growth [30] of the same compound?
Answer: 1

Question: What about the normalized growth (S. cerevisiae deletion strains, locus YNL128W, strain TEP1, stronger effect = lower value) of the same compound?
Answer: 0.992

Question: What about the normalized growth [20] of the same compound?
Answer: 1

Question: What about the normalized growth (S. cerevisiae deletion strains, locus YNL175C, strain NOP13, stronger effect = lower value) of the same compound?
Answer: 0.991

Question: And the normalized growth (S. cerevisiae deletion strains, locus YNL197C, strain WHI3, stronger effect = lower value)?
Answer: 0.984

Question: And the normalized growth (S. cerevisiae deletion strains, locus YNL224C, strain SQS1, stronger effect = lower value)?
Answer: 1.01

Question: What about the normalized growth [22] of the same compound?
Answer: 0.972

Question: And the normalized growth (S. cerevisiae deletion strains, locus YOR083W, strain WHI5 (second series), stronger effect = lower value)?
Answer: 0.969

Question: And the normalized growth [25]?
Answer: 0.944

Question: What does the source list for `COc1cc(OC)nc(N)n1`?
Answer: normalized growth [1]: 1.02; normalized growth [2]: 0.958; normalized growth [28]: 1.03; normalized growth [3]: 1.04; normalized growth [5]: 1.03; normalized growth [6]: 1; normalized growth [7]: 1.03; normalized growth [32]: 0.979; normalized growth [8]: 1.06; normalized growth [9]: 0.974; normalized growth [29]: 1.02; normalized growth [10]: 1.06; normalized growth [11]: 1.01; normalized growth [12]: 0.992; normalized growth [13]: 0.946; normalized growth [14]: 0.991; normalized growth [15]: 0.949; normalized growth [16]: 0.96; normalized growth [17]: 0.986; normalized growth [18]: 0.98; normalized growth [19]: 1.02; normalized growth [20]: 1.02; normalized growth [21]: 0.99; normalized growth [22]: 0.988; normalized growth [23]: 0.999; normalized growth [24]: 1.01; normalized growth [25]: 1.02; normalized growth [26]: 1.02; normalized growth [27]: 1.06; normalized growth [31]: 0.985

Question: Which normalized growth [1] does the source give for `O=C1ON=C(c2ccccc2)/C1=C/c1ccc(Cl)cc1` here?
Answer: 0.174 (active)

Question: What about the normalized growth [2] of the same compound?
Answer: 0.145 (active)

Question: And the normalized growth [3]?
Answer: 0.203 (active)

Question: What about the normalized growth [4] of the same compound?
Answer: 0.77 (active)

Question: What about the normalized growth [6] of the same compound?
Answer: 0.637 (active)

Question: What about the normalized growth [7] of the same compound?
Answer: 0.138 (active)

Question: What about the normalized growth [8] of the same compound?
Answer: 0.16 (active)

Question: What about the normalized growth [9] of the same compound?
Answer: 0.172 (active)

Question: What about the normalized growth [10] of the same compound?
Answer: 0.198 (active)

Question: What about the normalized growth [11] of the same compound?
Answer: 0.129 (active)

Question: And the normalized growth [12]?
Answer: 0.523 (active)

Question: And the normalized growth [13]?
Answer: 0.782 (active)

Question: What about the normalized growth [14] of the same compound?
Answer: 0.311 (active)

Question: And the normalized growth [15]?
Answer: 0.297 (active)

Question: And the normalized growth [16]?
Answer: 0.834

Question: What about the normalized growth [17] of the same compound?
Answer: 0.584 (active)

Question: What about the normalized growth [18] of the same compound?
Answer: 0.172 (active)

Question: And the normalized growth [20]?
Answer: 0.105 (active)

Question: And the normalized growth [21]?
Answer: 0.481 (active)

Question: What about the normalized growth [22] of the same compound?
Answer: 0.472 (active)

Question: What about the normalized growth [23] of the same compound?
Answer: 0.462 (active)

Question: What about the normalized growth [25] of the same compound?
Answer: 0.11 (active)

Question: And the normalized growth [26]?
Answer: 0.331 (active)

Question: And the normalized growth [27]?
Answer: 0.294 (active)
